Targets with the largest changes are over-represented here; the source holds about 21,000 in all.
Compound: CC1Cc2ccccc2N1C(=O)C1CCCN(C1)C(=O)CCl (mixture of isomers) [TRIM25 ligand 11 (diastereomer mixture)]
Test: probe-labelled cysteine peptide fold change vs DMSO (competition) (log2 fold change); higher = less target engagement (more negative = stronger competition)
Conditions: THP-1, incubation time: 4 h
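Also: competitive chemoproteomic profiling in live THP-1 cells with an iodoacetamide desthiobiotin (IA-DTB) probe, comparing probe-labelled peptide intensities in compound-treated cells against DMSO-treated controls.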

UniProt Q5SY16, sequence (Q5SY16 whole entry, looked up): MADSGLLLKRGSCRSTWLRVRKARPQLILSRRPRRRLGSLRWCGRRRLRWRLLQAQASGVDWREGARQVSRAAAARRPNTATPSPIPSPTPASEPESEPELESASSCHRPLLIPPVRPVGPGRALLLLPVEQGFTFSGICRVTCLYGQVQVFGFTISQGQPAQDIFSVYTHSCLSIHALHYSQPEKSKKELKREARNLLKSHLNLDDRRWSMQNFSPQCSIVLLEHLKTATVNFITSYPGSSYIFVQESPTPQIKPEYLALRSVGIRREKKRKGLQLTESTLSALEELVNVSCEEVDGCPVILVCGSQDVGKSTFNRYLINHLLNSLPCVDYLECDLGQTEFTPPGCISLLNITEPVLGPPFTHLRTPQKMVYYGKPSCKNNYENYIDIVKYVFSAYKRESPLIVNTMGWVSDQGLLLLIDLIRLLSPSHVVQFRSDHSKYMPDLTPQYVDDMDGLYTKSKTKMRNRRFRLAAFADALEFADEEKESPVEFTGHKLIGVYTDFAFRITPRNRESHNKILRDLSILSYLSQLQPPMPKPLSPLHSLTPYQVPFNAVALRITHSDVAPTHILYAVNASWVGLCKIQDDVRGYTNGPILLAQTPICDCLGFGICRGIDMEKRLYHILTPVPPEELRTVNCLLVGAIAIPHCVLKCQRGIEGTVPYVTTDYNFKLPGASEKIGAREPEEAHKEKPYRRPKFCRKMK
UniProt O60524, sequence (O60524 whole entry, looked up): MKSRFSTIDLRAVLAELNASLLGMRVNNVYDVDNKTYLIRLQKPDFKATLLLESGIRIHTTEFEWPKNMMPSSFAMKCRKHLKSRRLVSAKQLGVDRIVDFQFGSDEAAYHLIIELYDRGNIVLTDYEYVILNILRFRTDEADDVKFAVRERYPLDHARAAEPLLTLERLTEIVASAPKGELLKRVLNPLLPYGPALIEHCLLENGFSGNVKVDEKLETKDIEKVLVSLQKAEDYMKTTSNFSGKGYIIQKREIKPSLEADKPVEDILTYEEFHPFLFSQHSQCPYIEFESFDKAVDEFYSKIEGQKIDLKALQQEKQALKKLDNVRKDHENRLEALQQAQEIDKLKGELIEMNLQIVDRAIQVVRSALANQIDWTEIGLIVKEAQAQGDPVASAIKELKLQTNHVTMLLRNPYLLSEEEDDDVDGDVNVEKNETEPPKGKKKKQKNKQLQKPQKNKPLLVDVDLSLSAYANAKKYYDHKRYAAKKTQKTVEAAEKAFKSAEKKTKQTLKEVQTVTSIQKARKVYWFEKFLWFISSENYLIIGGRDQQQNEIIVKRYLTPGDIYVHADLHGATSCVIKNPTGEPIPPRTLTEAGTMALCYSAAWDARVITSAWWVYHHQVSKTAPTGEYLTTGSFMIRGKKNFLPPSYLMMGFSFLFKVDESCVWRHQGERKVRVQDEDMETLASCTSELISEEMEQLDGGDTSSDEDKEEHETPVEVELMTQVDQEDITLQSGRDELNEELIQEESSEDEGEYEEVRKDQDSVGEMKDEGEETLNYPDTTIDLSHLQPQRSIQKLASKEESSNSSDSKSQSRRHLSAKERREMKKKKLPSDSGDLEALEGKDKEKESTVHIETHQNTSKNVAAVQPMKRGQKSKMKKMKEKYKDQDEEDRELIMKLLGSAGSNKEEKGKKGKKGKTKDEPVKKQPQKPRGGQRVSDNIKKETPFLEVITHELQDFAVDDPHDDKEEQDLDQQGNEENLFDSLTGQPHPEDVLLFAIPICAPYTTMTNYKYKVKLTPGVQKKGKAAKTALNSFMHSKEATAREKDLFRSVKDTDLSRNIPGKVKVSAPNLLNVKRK
UniProt P09874, sequence (P09874 whole entry, looked up): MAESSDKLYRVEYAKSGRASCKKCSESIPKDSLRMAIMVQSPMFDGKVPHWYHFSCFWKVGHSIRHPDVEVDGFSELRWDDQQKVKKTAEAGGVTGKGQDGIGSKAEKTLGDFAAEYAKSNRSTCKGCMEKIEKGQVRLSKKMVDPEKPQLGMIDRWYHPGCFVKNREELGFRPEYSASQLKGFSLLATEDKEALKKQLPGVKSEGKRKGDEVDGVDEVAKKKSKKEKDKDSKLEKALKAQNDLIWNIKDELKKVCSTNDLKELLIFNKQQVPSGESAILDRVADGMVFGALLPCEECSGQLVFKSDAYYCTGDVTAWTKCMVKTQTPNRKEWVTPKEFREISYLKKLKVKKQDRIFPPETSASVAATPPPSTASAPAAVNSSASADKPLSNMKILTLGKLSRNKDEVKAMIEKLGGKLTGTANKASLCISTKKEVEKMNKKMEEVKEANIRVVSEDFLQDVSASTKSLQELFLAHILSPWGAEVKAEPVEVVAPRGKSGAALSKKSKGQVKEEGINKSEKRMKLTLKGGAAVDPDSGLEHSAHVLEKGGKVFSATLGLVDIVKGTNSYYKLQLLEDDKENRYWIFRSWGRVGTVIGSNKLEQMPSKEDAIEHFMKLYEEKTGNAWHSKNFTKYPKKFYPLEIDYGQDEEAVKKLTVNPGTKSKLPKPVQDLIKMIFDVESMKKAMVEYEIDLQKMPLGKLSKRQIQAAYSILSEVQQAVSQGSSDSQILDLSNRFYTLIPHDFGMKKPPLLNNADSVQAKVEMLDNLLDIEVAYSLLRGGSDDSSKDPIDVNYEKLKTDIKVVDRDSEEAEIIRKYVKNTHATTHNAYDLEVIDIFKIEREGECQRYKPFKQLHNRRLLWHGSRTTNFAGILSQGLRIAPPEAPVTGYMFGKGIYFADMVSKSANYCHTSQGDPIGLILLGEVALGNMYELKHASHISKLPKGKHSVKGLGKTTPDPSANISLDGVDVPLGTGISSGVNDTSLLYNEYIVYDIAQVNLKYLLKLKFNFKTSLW
UniProt P43034, sequence (P43034 whole entry, looked up): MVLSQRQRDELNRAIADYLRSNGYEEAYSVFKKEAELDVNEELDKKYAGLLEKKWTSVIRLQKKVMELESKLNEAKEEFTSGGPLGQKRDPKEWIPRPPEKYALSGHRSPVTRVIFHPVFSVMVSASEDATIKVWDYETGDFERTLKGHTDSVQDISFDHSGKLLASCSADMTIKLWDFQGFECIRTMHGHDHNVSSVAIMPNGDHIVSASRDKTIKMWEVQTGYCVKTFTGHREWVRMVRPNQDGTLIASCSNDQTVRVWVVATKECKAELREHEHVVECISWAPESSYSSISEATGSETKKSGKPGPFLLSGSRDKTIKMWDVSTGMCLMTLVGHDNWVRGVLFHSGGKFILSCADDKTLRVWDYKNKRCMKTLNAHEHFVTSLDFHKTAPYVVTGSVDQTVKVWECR
UniProt Q9BVI4, sequence (Q9BVI4 whole entry, looked up): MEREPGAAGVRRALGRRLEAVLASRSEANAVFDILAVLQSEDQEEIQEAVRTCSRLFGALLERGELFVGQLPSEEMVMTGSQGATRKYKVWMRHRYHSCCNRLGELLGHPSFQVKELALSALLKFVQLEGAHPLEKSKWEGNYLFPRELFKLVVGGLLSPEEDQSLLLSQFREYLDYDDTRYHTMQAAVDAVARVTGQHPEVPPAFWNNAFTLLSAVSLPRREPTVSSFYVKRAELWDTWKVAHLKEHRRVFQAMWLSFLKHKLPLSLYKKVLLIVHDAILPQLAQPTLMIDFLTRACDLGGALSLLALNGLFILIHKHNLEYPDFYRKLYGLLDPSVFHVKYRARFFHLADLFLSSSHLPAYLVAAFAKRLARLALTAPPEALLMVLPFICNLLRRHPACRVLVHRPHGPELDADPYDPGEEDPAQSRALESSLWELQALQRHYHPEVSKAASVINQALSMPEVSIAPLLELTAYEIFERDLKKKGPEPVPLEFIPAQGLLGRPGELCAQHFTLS
UniProt Q9UQ80, sequence (Q9UQ80 whole entry, looked up): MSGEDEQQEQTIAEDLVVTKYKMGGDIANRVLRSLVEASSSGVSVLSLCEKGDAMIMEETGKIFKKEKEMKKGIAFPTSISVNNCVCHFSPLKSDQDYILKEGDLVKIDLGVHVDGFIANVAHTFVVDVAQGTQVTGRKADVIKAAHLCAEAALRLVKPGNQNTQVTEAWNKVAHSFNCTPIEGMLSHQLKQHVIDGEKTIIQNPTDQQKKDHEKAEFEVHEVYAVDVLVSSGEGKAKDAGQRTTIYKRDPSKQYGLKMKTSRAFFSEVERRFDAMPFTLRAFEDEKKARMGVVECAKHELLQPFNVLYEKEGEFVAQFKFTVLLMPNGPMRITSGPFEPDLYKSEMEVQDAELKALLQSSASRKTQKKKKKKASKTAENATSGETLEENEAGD
UniProt Q9ULE6, sequence (Q9ULE6 whole entry, looked up): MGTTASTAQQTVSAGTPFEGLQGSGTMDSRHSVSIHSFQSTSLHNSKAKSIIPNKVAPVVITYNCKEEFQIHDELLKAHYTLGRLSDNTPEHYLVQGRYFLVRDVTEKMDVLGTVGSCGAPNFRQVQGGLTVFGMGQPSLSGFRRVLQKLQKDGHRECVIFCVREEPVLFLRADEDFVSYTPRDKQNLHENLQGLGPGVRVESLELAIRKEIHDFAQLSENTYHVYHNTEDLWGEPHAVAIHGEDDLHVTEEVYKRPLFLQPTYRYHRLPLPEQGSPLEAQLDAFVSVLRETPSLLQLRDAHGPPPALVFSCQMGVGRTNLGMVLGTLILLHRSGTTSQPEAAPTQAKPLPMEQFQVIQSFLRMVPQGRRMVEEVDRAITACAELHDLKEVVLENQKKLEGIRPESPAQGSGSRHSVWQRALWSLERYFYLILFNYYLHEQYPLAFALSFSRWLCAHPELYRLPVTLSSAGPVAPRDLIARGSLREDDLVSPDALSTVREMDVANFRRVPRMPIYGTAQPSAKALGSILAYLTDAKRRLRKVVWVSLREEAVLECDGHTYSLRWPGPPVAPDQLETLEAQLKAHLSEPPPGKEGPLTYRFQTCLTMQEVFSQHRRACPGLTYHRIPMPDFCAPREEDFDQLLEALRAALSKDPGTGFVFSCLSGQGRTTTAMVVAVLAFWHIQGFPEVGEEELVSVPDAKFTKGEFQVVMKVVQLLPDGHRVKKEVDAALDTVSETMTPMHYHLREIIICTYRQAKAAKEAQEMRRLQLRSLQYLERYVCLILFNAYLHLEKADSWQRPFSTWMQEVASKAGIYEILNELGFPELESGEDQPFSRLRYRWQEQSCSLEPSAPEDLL

Target	probe-labelled cysteine peptide fold change (10 µM)	probe-labelled cysteine peptide fold change (50 µM)
NSUN2_Q08J23_673+678_YEPDSANPDALQCPIVLCGWR (UniProt Q08J23)	0.0479	0.0634
NDUFB10_O96000_119_EGQNYQQNCIK (UniProt O96000)	-0.0835	-0.0614
NEMF_O60524_663_VDESCVWR (UniProt O60524)	0.233	0.569
NUP93_Q8N1F7_328_CGDLLAASQVVNR (UniProt Q8N1F7)	0.0268	0.221
NUDC_Q9Y266_188_WTQTLSELDLAVPFCVNFR (UniProt Q9Y266)	-0.0574	0.00376
PAFAH1B1_P43034_281_EHEHVVECISWAPESSYSSISEATGSETK (UniProt P43034)	-0.156	0.158
NVL_O15381_803_EASICALR (UniProt O15381)	0.0326	0.175
OPLAH_O14841_408_LLPASFPCIFGPGENQPLSPEASR (UniProt O14841)	-0.283	-0.252
OSBPL1A_Q9BXW6_340_EDWLEAIEEHSAYSTHYCSQDQLTDEEEEDTVSAADLKK (UniProt Q9BXW6)	0.199	-0.153
OSBPL1A_Q9BXW6_520_DCGGGDALSNGIK (UniProt Q9BXW6)	0.00496	0.0314
NPM3_O75607_79_VEEEDDAEHVLALTMLCLTEGAKDECNVVEVVAR (UniProt O75607)	-0.083	0.00371
NCOA7_Q8NI08_487_GALDLETCEK (UniProt Q8NI08)	-0.182	-0.181
PA2G4_Q9UQ80_296_MGVVECAKHELLQPFNVLYEK (UniProt Q9UQ80)	-0.781	-0.434
ORC3_Q9UBD5_158_LISQLMDCCVDIK (UniProt Q9UBD5)	-0.0854	-0.134
NUP133_Q8WUM0_700+702_EVSQVDTICECLLEHEEQVLR (UniProt Q8WUM0)	0.507	0.631
OSGEP_Q9NPF4_160_IFGETIDIAVGNCLDR (UniProt Q9NPF4)	0.0104	-0.0314
NFRKB_Q6P4R8_17_MDSLDHMLTDPLELGPCGDGHGTR (UniProt Q6P4R8)	-0.196	-1.37
NOC4L_Q9BVI4_509_KGPEPVPLEFIPAQGLLGRPGELCAQHFTLS (UniProt Q9BVI4)	0.0196	-0.199
NOL10_Q9BSC4_147_DFSYHYPSCDLYFVGASSEVYR (UniProt Q9BSC4)	-0.459	-0.299

Target	probe-labelled cysteine peptide fold change (10 µM)	probe-labelled cysteine peptide fold change (50 µM)
PDLIM1_O00151_286_HRHPECYVCTDCGTNLK (UniProt O00151)	0.117	0.192
PALD1_Q9ULE6_631_IPMPDFCAPREEDFDQLLEALR (UniProt Q9ULE6)	0.052	0.057
PDHB_P11177_161_GPNGASAGVAAQHSQCFAAWYGHCPGLK (UniProt P11177)	0.0327	0.0759
NPM1_P06748_21_MEDSMDMDMSPLRPQNYLFGCELK (UniProt P06748)	-0.279	-0.642
PARK7_Q99497_46_VTVAGLAGKDPVQCSR (UniProt Q99497)	-0.13	-0.213
ORC5_O43913_10_PHLENVVLCR (UniProt O43913)	-0.0683	-0.0422
NLRX1_Q86UT6_713_CTVVAAVLGSGR (UniProt Q86UT6)	-0.136	0.223
NOL9_Q5SY16_219_WSMQNFSPQCSIVLLEHLK (UniProt Q5SY16)	0.0873	0.0078
P4HB_P07237_312_ILEFFGLKKEECPAVR (UniProt P07237)	-0.567	-0.501
NIT2_Q9NQR4_153_VGLGICYDMR (UniProt Q9NQR4)	-0.261	-1.18
NDUFB7_P17568_90_HDWDYCEHR (UniProt P17568)	0.161	0.191
NEK1_Q96PY6_276_FLSPQLIAEEFCLK (UniProt Q96PY6)	0.0381	0.161
NUP133_Q8WUM0_457_IVFNAQGDSVLGAGACGGVPIIFSR (UniProt Q8WUM0)	-0.146	-0.142
NF1_P21359_1016_LCQLVEVMMAR (UniProt P21359)	0.0549	0.181
NSUN5_Q96P11_278+279_AGVSCCELAEEDFLAVSPSDPR (UniProt Q96P11)	0.234	-0.117
PARP1_P09874_845_IEREGECQR (UniProt P09874)	-0.00747	0.129
NLRX1_Q86UT6_779_DLRDLLLHDQCQITTLR (UniProt Q86UT6)	-0.173	-0.114
PCBP3_P57721_141_LVVPASQCGSLIGK (UniProt P57721)	-0.0567	-0.121

From the supplement of paper PMC12067093, “Discovery and optimisation of a covalent ligand for TRIM25 and its application to targeted protein ubiquitination” (Chemical Science, 2025)
